Data reported in PubChem BioAssay AID720519 (National Center for Advancing Translational Sciences (NCATS), 2013).
Inconclusive results are not listed. Where a call stands in place of a potency, no number is given. The source made the active and inactive calls. Calls follow the shape of the dose curve; as a rule, active = well fitted activation curve with a large enough effect; inconclusive = small, poorly fitted or top-dose-only effect; inactive = flat fitted curve, though single readings scatter.

Experiment: qHTS for Inhibitors of Cell Surface uPA Generation: Confirmatory Assay for Cherry-picked Compounds
Conditions: cell surface uPA activity generation, qHTS confirmation; series mostly up to 115 µM
Summary of the method: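 RAW 264.7 cells at 4000/well, incubated overnight, then treated with compounds. After 24 h at 37 C, viability was read by ATPlite luminescence. An increase in signal indicates blocked uPA-dependent LF entry.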

| SMILES | Potency |
| --- | --- |
| CCc1ccc(S(=O)(=O)NCCc2cn3cccc(C)c3n2)s1 | inactive |
| CC(=O)c1ccc(OCCCCOc2ccc(C(C)=O)cc2)cc1 | inactive |
| O=C(CNS(=O)(=O)c1ccc(F)cc1)Nc1ccccc1 | inactive |
| CC(=O)c1cccc(NC(=O)N2C3CCC2CC(O)(c2cccnc2)C3)c1 (stereo not drawn) | inactive |
| O=C(C[n+]1ccccc1)Nc1ccccc1C(F)(F)F | inactive |
| CCC(C(=O)NCc1ccc(C)cc1)c1ccccc1 (stereo not drawn) | inactive |
| O=C(NC1CCCCC1)C(c1ccco1)N(C(=O)c1csnn1)c1cccc(Cl)c1 (stereo not drawn) | inactive |
| Cc1oc(-c2ccccc2F)nc1CS(=O)CC(=O)NCc1ccc(F)cc1 (stereo not drawn) | inactive |
| O=C(NCCS(=O)(=O)N1CCC2(CC1)OCCO2)c1ccc(F)cc1 | inactive |
| COc1cc(NC(=O)COC(=O)c2cc(S(=O)(=O)N3CCCCC3)ccc2Cl)c(C)cc1[N+](=O)[O-] | inactive |
| COc1ccc(-c2cc(-c3ccccc3)nc3ncnn23)cc1 | inactive |
| CCN(C(=O)CSc1ncnc2sccc12)c1c(N)n(Cc2ccccc2)c(=O)[nH]c1=O | inactive |
| COc1ccccc1C(=O)NCc1ccccc1 | inactive |
| CCC(C)Nc1cc(C)nc2ncnn12 (stereo not drawn) | inactive |
| Cc1ccc(/C=N/NC(=O)c2ccc3nc[nH]c3c2)s1 | inactive |
| Cc1ccn(CCC(=O)N2CCc3ccccc32)n1 | inactive |
| CCN(CC)S(=O)(=O)c1ccc(C(=O)Nc2cccc(C)c2)cc1 | inactive |
| Cc1ccc(S(=O)(=O)NCC(=O)OC(C)C(=O)NCc2ccc3c(c2)OCO3)cc1 (stereo not drawn) | inactive |
| CCCN1CCN(CC(=O)Nc2nncs2)CC1 | inactive |

| SMILES | Potency |
| --- | --- |
| COc1ccc(C)cc1NC(=O)CSCc1cc(=O)n2c(C)csc2n1 | inactive |
| CCc1ccccc1N1C(=O)CC(Sc2nccc(C)n2)C1=O (stereo not drawn) | inactive |
| COc1ccc(NC(=O)Nc2nnc(N3CCCCC3C)s2)cc1OC (stereo not drawn) | inactive |
| CCOc1ccc(-c2n[nH]c(=S)n2Cc2ccccc2)cc1 | inactive |
| Cc1cc2c(cc1S(=O)(=O)Nc1ccc(F)cc1)n(C)c(=O)c(=O)n2C | inactive |
| COc1ccccc1N=Nc1c(C)[nH]n(-c2ccccc2)c1=O | inactive |
| COc1ccccc1NNC(=O)C(O)(c1ccccc1OC)c1ccccc1OC | inactive |
| COc1cc(C(=O)Nc2nnc(C)s2)cc(OC)c1OC | inactive |
| CC(C)C[C@H]1CN([C@@H](CC(C)C)CN2CCCC2CN2C(=S)NC[C@@H]2Cc2ccc(O)cc2)C(=S)N1CC1CCCCC1 (stereo partly drawn) | inactive |
| Cc1nc(NC(=O)COC(=O)CCc2ccccc2)c(Cl)cc1Cl | inactive |
| CNS(=O)(=O)c1cc(-c2nnc(Nc3ccc(CC(N)=O)cc3)c3ccccc23)ccc1C | inactive |
| COc1ccc(CCNC(=O)Cn2c(=O)n(-c3cc(F)ccc3F)c(=O)c3sccc32)cc1OC | inactive |
| Cc1cnc(CNC(=O)CC2C(=O)NCCN2Cc2ccccc2C(F)(F)F)cn1 (stereo not drawn) | inactive |
| COCCOc1ccc(C(F)(F)F)cc1NC(=O)COC(=O)Cc1c[nH]c2ccccc12 | inactive |
| O=C1NCCN1C(=O)N(c1ccccc1)c1ccccc1 | inactive |
| O=C(CN(c1ccccc1F)S(=O)(=O)c1ccccc1)Nc1ccc2c(c1)OCCO2 | inactive |
| COCCCN1CC23C=CC(O2)C(C(=O)O)C3C1=O (stereo not drawn) | inactive |
| COc1ccc(N2CCN(C(=O)COc3ccc4c(C)c(C)c(=O)oc4c3C)CC2)cc1 | inactive |
| CCOC(=O)[C@H]1[C@H]2COc3ccc(Br)cc3[C@@H]2N2C(=O)c3c(C)cc(C)cc3NC(=O)[C@@]12C | inactive |
